Values without a mark were called inactive. Results filed as inconclusive are left out. Entries that show only a call come without a potency. Activity calls are given as the source filed them. Unless noted, calls follow the shape of the dose curve; as a rule, active = well fitted curve in the direction sought with a large enough effect in the repeat runs; inconclusive = weak or mixed curves; inactive = no such curve, though single readings can be large; an effect the other way counts as inactive or inconclusive.
Tests used:
[1] = target: Thyrotropin receptor (Homo sapiens) (UniProt P16473); assay: qHTS assay to identify small molecule antagonists of the thyroid stimulating hormone receptor (TSHR) signaling pathway (AID 1259385; calls by dose curve; also: nearly all actives have a fitted effect of over 20% in size)
Sequence of Thyrotropin receptor (Homo sapiens) (P16473 whole entry, looked up): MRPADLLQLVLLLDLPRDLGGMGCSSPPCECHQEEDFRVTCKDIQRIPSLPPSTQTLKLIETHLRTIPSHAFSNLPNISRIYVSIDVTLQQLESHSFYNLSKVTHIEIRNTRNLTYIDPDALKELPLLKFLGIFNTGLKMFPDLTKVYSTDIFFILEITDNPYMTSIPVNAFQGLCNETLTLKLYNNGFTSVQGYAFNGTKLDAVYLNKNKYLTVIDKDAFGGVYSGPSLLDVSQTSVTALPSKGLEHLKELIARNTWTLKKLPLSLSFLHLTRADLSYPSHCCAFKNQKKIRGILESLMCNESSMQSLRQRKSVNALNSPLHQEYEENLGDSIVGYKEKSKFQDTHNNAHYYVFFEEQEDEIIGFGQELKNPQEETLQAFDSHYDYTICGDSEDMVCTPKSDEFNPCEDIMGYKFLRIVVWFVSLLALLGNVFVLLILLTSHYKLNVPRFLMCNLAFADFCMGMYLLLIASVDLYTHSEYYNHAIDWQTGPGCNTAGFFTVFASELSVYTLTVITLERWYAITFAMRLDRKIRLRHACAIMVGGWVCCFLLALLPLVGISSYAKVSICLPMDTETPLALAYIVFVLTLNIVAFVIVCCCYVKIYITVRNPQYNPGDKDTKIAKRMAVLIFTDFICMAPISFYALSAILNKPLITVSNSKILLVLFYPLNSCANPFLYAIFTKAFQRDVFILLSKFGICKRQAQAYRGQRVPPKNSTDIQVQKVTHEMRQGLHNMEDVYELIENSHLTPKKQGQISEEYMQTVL
In short: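 Antagonist mode: compound-treated TSHR-expressing HEK293 cells were stimulated with 1.5 ng/mL TSH (final) in presence of Ro20-1724 for 30 min at RT. HTRF cAMP detection after 1 h; each compound tested at 15 concentrations, triplicate.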

[2] = qHTS assay to identify small molecule agonists of the estrogen receptor alpha (ER-alpha) signaling pathway in the presence of an antagonist - cell viability counter screen (AID 1259386);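 also: series mostly up to about 92 µM; cells exposed to compounds for 22 h at 37 °C before the viability read; nearly all actives have a fitted effect of over 30% in size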
In short: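 Viability counter screen using VM7Luc4E2 (full-length ER-alpha, four ERE-luciferase). The cells were treated with compounds alongside ICI-182,780 10.0nM for 22hr, and live-cell protease fluorescence was quantified with CellTiter-Fluor.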

[3] = target: Progesterone receptor (Homo sapiens) (UniProt P06401); assay: qHTS assay to identify small molecule agonists of the progesterone receptor (PR) signaling pathway (AID 1346784; calls by dose curve; also: nearly all actives have a fitted effect of over 30% in size)
Sequence of Progesterone receptor (Homo sapiens) (P06401 whole entry, looked up): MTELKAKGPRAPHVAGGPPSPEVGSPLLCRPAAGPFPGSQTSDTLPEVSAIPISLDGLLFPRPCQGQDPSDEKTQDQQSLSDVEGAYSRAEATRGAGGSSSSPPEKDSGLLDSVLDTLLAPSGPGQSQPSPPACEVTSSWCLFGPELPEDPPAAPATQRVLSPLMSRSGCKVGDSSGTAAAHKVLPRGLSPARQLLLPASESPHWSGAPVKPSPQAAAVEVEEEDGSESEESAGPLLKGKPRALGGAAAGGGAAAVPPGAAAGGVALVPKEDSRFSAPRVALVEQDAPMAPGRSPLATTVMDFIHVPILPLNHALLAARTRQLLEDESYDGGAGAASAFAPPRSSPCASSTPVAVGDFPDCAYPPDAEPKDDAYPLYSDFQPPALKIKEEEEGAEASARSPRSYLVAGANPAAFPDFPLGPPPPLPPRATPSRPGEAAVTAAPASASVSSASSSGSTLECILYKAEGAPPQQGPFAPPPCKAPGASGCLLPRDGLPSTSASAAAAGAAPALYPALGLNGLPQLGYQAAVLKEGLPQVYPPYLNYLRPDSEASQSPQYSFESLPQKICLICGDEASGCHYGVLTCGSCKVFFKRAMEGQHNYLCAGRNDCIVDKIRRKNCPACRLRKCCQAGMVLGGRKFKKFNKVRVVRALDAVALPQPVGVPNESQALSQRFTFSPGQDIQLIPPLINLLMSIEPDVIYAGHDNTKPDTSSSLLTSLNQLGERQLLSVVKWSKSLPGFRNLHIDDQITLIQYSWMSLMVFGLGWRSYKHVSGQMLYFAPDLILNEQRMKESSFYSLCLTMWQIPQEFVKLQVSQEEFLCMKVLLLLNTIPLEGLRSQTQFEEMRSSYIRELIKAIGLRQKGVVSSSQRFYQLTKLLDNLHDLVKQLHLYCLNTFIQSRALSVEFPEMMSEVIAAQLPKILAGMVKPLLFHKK
In short: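 The screen uses PR-UAS-bla HEK 293T cells in charcoal-stripped serum (2%). Compounds are applied for 16 hr at 37C after a 6 hr pre-incubation, and reporter activity is detected with a FRET beta-lactamase substrate after 2 hr at room temperature.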

[4] = qHTS assay to identify small molecule antagonists of the progesterone receptor (PR) signaling pathway - cell viability counter screen (AID 1346798); also: nearly all actives have a fitted effect of over 50% in size; also: potency is read from the fitted curve at half-maximal effect
In short: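 Viability was determined by ATP-based luminescence (CellTiter-Glo) in PR-UAS-bla HEK293T cells cultured in 2% charcoal-stripped serum and incubated 16 hr with compounds under R5020 stimulation.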

[5] = qHTS assay to identify small molecule antagonists of the TGF-beta/Smad signaling pathway - cell viability counter screen (AID 1346824); also: nearly all actives have a fitted effect of over 50% in size
In short: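 Cytotoxicity counter-screen run in the same wells as the beta-lactamase Smad reporter read: CellTiter-Glo luminescence after 30 min at room temperature. HEK 293T SBE-bla cells had 5 hr compound exposure at 37 C with TGF-beta1 (0.25 ng/mL stock).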

[6] = qHTS assay to identify small molecule agonists of the TGF-beta/Smad signaling pathway - cell viability counter screen (AID 1346829); also: top concentration of the series differs between compounds; nearly all actives have a fitted effect of over 45% in size
In short: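 Compound-treated SBE-bla HEK 293T cells (5 hr, 37 C) were assessed for viability with CellTiter-Glo in parallel with the reporter read.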

[7] = target: Thyrotropin-releasing hormone receptor (Homo sapiens) (UniProt P34981); assay: qHTS assay to identify small molecule antagonists of the thyrotropin-releasing hormone receptor (TRHR) signaling pathway (AID 1346877; active = well fitted inhibition curve with a large enough effect in the repeat runs, not every such curve was filed as active; also: series mostly up to about 51 µM)
Sequence of Thyrotropin-releasing hormone receptor (Homo sapiens) (P34981 whole entry, looked up): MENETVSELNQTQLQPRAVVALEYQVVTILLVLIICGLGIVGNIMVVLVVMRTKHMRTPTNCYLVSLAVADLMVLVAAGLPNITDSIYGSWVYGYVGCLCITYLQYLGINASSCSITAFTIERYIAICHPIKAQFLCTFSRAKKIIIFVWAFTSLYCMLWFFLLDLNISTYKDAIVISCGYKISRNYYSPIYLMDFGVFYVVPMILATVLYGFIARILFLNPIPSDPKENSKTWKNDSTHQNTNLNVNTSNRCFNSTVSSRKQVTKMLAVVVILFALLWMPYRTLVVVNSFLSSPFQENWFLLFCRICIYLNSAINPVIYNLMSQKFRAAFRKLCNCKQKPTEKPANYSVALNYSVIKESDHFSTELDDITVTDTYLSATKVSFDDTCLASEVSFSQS
In short: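 Following an 18 h incubation at 37 °C and a 2 h calcium dye load, TRHR-HEK293 cells were exposed to compound (5 min, room temperature) and challenged with TRH, 1 nM final.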

[8] = target: Thyrotropin-releasing hormone receptor (Homo sapiens) (UniProt P34981); assay: qHTS assay to identify small molecule agonists of the thyrotropin-releasing hormone receptor (TRHR) signaling pathway (AID 1346891; calls by dose curve;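 also: HEK293 cells expressing TRHR with calcium dye readout; series mostly up to about 58 µM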)
In short: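 Kinetic fluorescence (3 min, 1 s intervals) reported intracellular calcium after compound transfer onto TRHR-Hek293 cells pre-loaded with dye for 2 h at 37 °C.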

[9] = Caspase-3/7 induction in HepG2 cells by small molecules, qHTS assay (AID 1346978); also: nearly all actives have a fitted effect of over 15% in size
In short: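 Caspase-3/7 induction was measured by Caspase-Glo 3/7 luminescence (30 min, room temperature) after a 17 hr compound exposure of wild-type HepG2 cells seeded at 2,000 per well and pre-incubated 5 hr.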

[10] = Caspase-3/7 induction in CHO-K1 cells by small molecules, qHTS cell viability counter screen (AID 1346979); also: nearly all actives have a fitted effect of over 35% in size; also: potency is read from the fitted curve at half-maximal effect
In short: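 Seeding: 1,500 CHO-K1 cells/well. Rest: 5hr, 37C. Treatment: compounds in DMSO, 16hr. Read: CellTiter-Fluor, 1hr, fluorescence.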

[11] = Caspase-3/7 induction in CHO-K1 cells by small molecules, qHTS assay (AID 1346980); also: nearly all actives have a fitted effect of over 15% in size
In short: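 Luminescent Caspase-Glo 3/7 read (30min, room temperature) quantified apoptosis induction. Cells were wild-type CHO-K1, treated with compound for 17hr at 37 C and 5% CO2.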

[12] = target: Nuclear receptor subfamily 1 group I member 2 (Homo sapiens) (UniProt O75469); assay: Human pregnane X receptor (PXR) small molecule agonists, qHTS assay (AID 1346982); also: nearly all actives have a fitted effect of over 35% in size; also: potency is read from the fitted curve at half-maximal effect
Sequence of Nuclear receptor subfamily 1 group I member 2 (Homo sapiens) (O75469 whole entry, looked up): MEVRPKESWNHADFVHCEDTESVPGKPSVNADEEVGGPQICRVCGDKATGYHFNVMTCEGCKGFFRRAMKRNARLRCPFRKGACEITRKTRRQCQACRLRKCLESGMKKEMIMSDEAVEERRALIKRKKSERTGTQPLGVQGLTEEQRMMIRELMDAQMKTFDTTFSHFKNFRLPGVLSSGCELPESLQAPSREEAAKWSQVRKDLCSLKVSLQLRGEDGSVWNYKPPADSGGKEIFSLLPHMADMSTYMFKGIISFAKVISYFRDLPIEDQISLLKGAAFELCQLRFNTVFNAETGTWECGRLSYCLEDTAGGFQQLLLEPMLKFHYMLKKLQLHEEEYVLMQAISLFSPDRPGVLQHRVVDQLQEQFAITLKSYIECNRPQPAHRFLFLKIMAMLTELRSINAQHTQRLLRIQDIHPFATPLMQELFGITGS
In short: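 Compound-induced hPXR transactivation of a CYP3A4 luciferase reporter was scored in HepG2 PXR-Luc cells over 24 hr at 37 C, 5% CO2, by luminescence.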

[13] = target: Cytochrome P450 2D6 (Homo sapiens) (UniProt P10635); assay: Cytochrome P450 Family 2 Subfamily D Member 6 (CYP2D6) small molecule antagonists: luciferase reporter qHTS assay (AID 1671196); also: nearly all actives have a fitted effect of over 50% in size; also: potency is read from the fitted curve at half-maximal effect
Sequence of Cytochrome P450 2D6 (Homo sapiens) (P10635 whole entry, looked up): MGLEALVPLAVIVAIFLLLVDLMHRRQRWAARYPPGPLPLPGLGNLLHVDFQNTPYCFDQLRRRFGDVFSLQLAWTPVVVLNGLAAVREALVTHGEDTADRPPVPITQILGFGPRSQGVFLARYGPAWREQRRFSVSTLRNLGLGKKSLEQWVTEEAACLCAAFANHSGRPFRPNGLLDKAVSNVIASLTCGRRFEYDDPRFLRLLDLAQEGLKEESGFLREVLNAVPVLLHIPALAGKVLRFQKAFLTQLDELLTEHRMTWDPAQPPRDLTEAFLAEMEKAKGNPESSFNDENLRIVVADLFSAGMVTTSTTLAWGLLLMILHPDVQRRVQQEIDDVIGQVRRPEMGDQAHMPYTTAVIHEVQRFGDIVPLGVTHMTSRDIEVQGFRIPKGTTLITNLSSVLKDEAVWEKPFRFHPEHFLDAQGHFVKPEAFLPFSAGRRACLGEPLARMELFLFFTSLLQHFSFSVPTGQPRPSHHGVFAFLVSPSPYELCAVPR
In short: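 Each well received CYP2D6 with its proluciferin substrate and chemical, sat 10 min, then got NADPH regeneration solution for 1 h at room temperature. Luminescence in RLU served as the activity measure.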

[14] = target: Progesterone receptor (Homo sapiens) (UniProt P06401); assay: qHTS assay to identify small molecule antagonists of the progesterone receptor (PR) signaling pathway (AID 1346795; active = well fitted inhibition curve with a large enough effect in the signal ratio in the repeat runs, not every such curve was filed as active; the % refers to the signal ratio)
In short: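 After 6 hr plating at 37C in 2% stripped-serum medium, PR-UAS-bla HEK293T cells got compounds, then 1 nM R5020. Sixteen hours later, LiveBLAzer substrate was applied for 2 hr at room temperature and fluorescence was recorded.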

[15] = qHTS assay to identify small molecule agonists of the progesterone receptor (PR) signaling pathway - cell viability counter screen (AID 1346799; calls by dose curve; also: nearly all actives have a fitted effect of over 45% in size; also: potency is read from the fitted curve at half-maximal effect)
In short: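 Viability was scored by ATP luminescence (CellTiter-Glo, 30 min, room temperature) in the same wells used for the reporter readout, after 16 hr compound exposure of PR-UAS-bla HEK293T cells.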

[16] = qHTS assay to identify small molecule agonists of the TGF-beta/Smad signaling pathway (AID 1346859; active = well fitted activation curve with a large enough effect in the signal ratio in the repeat runs, not every such curve was filed as active; the % refers to the signal ratio; also: series mostly up to about 77 µM)
In short: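 Dual-wavelength fluorescence (460/530 nm emission) quantified beta-lactamase expression under the Smad binding element in HEK 293T cells following 5 hr compound treatment at 37 C.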

[17] = Human pregnane X receptor (PXR) small molecule agonists, qHTS cell viability counter screen (AID 1346977); also: nearly all actives have a fitted effect of over 50% in size; also: potency is read from the fitted curve at half-maximal effect
In short: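 HepG2 cells stably carrying the PXR-Luc reporter are cultured with 5% charcoal-stripped FBS and treated with compounds for 24hr. CellTiter-Fluor is added at 23hr and fluorescence is read after 1hr.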

[18] = Caspase-3/7 induction in HepG2 cells by small molecules, qHTS cell viability counter screen (AID 1346981); also: series mostly up to about 92 µM; nearly all actives have a fitted effect of over 30% in size
In short: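 Viability determined by CellTiter-Fluor fluorescence in HepG2 wells also used for the luminescent Caspase-Glo 3/7 read. Compounds were present for 16 hr at 37 C, 5% CO2 before reagent addition.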

[19] = target: Nuclear receptor subfamily 1 group I member 2 (Rattus norvegicus) (UniProt Q9R1A7); assay: Rat pregnane X receptor (rPXR) activation by small molecules, qHTS assay (AID 1346983); settings: rPXR luciferase reporter cells, One-Glo luminescence, 24 h; max activation: stronger effect = higher value; also: nearly all actives have a fitted effect of over 20% in size
Sequence of Nuclear receptor subfamily 1 group I member 2 (Rattus norvegicus) (Q9R1A7 whole entry, looked up): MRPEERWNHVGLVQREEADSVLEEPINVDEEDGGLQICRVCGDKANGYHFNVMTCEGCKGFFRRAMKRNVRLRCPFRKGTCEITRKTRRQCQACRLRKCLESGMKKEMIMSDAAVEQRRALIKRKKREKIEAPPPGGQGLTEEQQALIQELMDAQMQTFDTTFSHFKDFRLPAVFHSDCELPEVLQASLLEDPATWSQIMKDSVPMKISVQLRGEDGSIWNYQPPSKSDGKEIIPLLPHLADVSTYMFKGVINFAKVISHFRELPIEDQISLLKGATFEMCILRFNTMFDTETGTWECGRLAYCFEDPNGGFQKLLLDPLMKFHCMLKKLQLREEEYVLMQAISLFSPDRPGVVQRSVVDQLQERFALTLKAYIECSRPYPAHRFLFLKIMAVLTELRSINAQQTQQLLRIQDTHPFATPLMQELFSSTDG
In short: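 Luminescent readout (One-Glo luciferase, 30 min room temperature) followed 24 hr compound treatment at 37 C of rPXR cells plated 2,000 per well and preincubated 5hr; qHTS format with compounds delivered in DMSO.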

[20] = target: Nuclear receptor subfamily 1 group I member 2 (Homo sapiens) (UniProt O75469); assay: Human pregnane X receptor (PXR) activation by small molecules, qHTS assay (AID 1346985); also: nearly all actives have a fitted effect of over 40% in size
In short: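 DPX-2 cells (HepG2 co-transfected with a PXR response element and a CYP3A4-promoter luciferase construct) were seeded at 2,000 per well, rested 5 hr at 37C, then exposed to DMSO-dissolved compounds for 24 hr. Activation was read as luciferase luminescence.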

| Structure (SMILES) | Potency [1] | Potency [2] | Potency [3] | Potency [4] | outcome [5] | outcome [6] | outcome [7] | outcome [8] | Potency [9] | Potency [10] | Potency [11] | Potency [12] | Potency [13] | Potency [14] | Potency [15] | outcome [16] | Potency [17] | Potency [18] | max activation [19] | Potency [20] |
| --- | --- | --- | --- | --- | --- | --- | --- | --- | --- | --- | --- | --- | --- | --- | --- | --- | --- | --- | --- | --- |
| C[C@H](N)C(=O)N[C@@H](C)C(=O)NC1[C@H]2CN(c3nc4c(cc3F)c(=O)c(C(=O)O)cn4-c3ccc(F)cc3F)C[C@@H]12 (stereo not given in full) | inactive | inactive | inactive | inactive | inactive | inactive | inactive | inactive | inactive | 7.5 µM (active) | inactive | 21.1 µM (active) | inactive |  |  |  |  |  |  |  |
| C=CC(O)CCCCC (stereo not given) | inactive |  | inactive | inactive | inactive | inactive | inactive | inactive | inactive | inactive | inactive | inactive | inactive | inactive | inactive | inactive | inactive |  |  |  |
| CC(=O)S[C@H](C(=O)N[C@H]1Cc2ccccc2[C@H]2CCC[C@@H](C(=O)O)N2C1=O)C(C)C | inactive |  | inactive | inactive | inactive | inactive | inactive | inactive | inactive | inactive | inactive | inactive |  |  | inactive | inactive | inactive | inactive |  |  |
| CCOc1ccc2c(c1)C(C)CC(C)(C)N2 (stereo not given) | inactive |  | inactive |  | inactive | inactive | inactive | inactive | inactive | inactive | inactive | 34.4 µM (active) | 11.2 µM (active) |  | inactive | inactive | inactive | inactive |  |  |
| CC(C)CCCCCCCOC(=O)c1ccc(C(=O)OCCCCCCCC(C)C)c(C(=O)OCCCCCCCC(C)C)c1 | inactive |  | inactive |  | inactive | inactive |  |  | inactive |  | inactive | 19 µM (active) | inactive |  | 42.6 µM (active) | inactive |  | inactive |  |  |
| CC(C)Oc1ccccc1O | inactive |  | inactive | inactive |  | inactive | inactive | inactive | inactive | inactive | inactive | inactive | inactive | inactive |  | inactive | inactive | inactive |  |  |
| CCCCCCOC(=O)c1ccccc1 | inactive |  | inactive | 15.4 µM (active) | inactive | inactive | inactive | inactive | inactive | inactive | inactive | inactive | inactive |  | 17.2 µM (active) | inactive | inactive | inactive |  |  |
| CC1(COc2ccc(CC3SC(=O)NC3=O)cc2)CCCCC1 (stereo not given) | inactive |  | inactive |  |  | inactive | inactive | inactive | inactive |  | inactive |  | inactive |  |  | inactive | inactive | inactive | 5.72% |  |
| CC/C=C/CCO |  | inactive | inactive | 31.2 µM (active) | inactive | inactive | inactive | inactive | inactive | inactive | inactive | inactive | inactive | inactive | 19.7 µM (active) | inactive |  |  |  |  |
| CCc1cnc(C(=O)O)c(C(=O)O)c1 |  | inactive | inactive | inactive | inactive | inactive | inactive | inactive | inactive | inactive | inactive | inactive | inactive | inactive | inactive | inactive | inactive | inactive |  |  |
| C[C@H](CN1CCCC1)C(=O)c1ccc(C(F)(F)F)cc1 |  | inactive | inactive | inactive | inactive | inactive | inactive | inactive | inactive | inactive | inactive | 26.6 µM (active) | 1.55 µM (active) | inactive | inactive | inactive | inactive | inactive |  |  |
| CCOCCn1c(N2CCCN(C)CC2)nc2ccccc21 |  | inactive | inactive | inactive | inactive | inactive | inactive | inactive | inactive | inactive | inactive |  |  | inactive | inactive | inactive | inactive | inactive | 4.1% |  |
| FC(F)(Cl)C(F)(Cl)Cl | inactive |  | inactive |  | inactive | inactive | inactive | inactive | inactive | inactive | inactive | inactive |  |  | inactive | inactive | inactive | inactive |  |  |
| CCCCCCCCOCCCN | inactive |  | inactive | inactive | inactive | inactive | inactive | inactive | inactive | inactive | inactive | inactive | 6.33 µM (active) | inactive |  | inactive | 61.1 µM (active) | inactive |  |  |
| C=Cc1ccc(C=C)cc1 | inactive |  | inactive | inactive | inactive | inactive | inactive | inactive | inactive | inactive | inactive | inactive | inactive |  | inactive | inactive | inactive | inactive |  |  |
| O=C(NC1CCN(CCc2c[nH]c3ccccc23)CC1)c1ccccc1 | inactive |  | inactive |  |  | inactive | inactive | inactive | inactive | inactive | inactive | inactive | 1.95 µM (active) | inactive | inactive | inactive |  | inactive | -9.19% | inactive |
